Values joined by “and” are separate entries in the source; they are usually repeats but may differ in a detail not shown here. Equal values may be shown once. The campaign covered roughly 5,500 compounds. About 2,000 (36%) were called active. Not shown: some 18% with an inconclusive outcome. Cut-off read from the data, not from the text of the source: active = normalized growth mostly below about 0.91 (no sharp cut-off); inconclusive = no clear call, values can overlap the other calls; inactive = mostly above about 0.92. The list shows a part of the results.
Experiment: chemical genetic growth profiling, strain panel (AID 1159580);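 note: tested at 20 µM; growth read once vehicle control cultures reached saturation at 30 °C; 1 = growth at the plate median or of vehicle wells; lower values mean less growth of the strain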
Details: growth OD

Measured: normalized growth

CC(C[N+](C)(C)C)OC(N)=O (centres undefined)
inactive: S. cerevisiae deletion strains, locus YJR066W, strain TOR1, stronger effect = lower value 0.993 | S. cerevisiae deletion strains, locus YKL009W, strain mrt4, stronger effect = lower value 0.934 | S. cerevisiae deletion strains, locus YKL068W, stronger effect = lower value 0.991 | S. cerevisiae deletion strains, locus YKL085W, strain MDH1 (second series), stronger effect = lower value 0.996 | S. cerevisiae deletion strains, locus YKL085W, strain MDH1, stronger effect = lower value 0.996 | S. cerevisiae deletion strains, locus YKL160W, strain elf1, stronger effect = lower value 1.01 | S. cerevisiae deletion strains, locus YKL190W, strain CNB1, stronger effect = lower value 1 | S. cerevisiae deletion strains, locus YKR001C, strain vps1, stronger effect = lower value 0.96 | S. cerevisiae deletion strains, locus YKR026C, strain gcn3, stronger effect = lower value 1.02 | S. cerevisiae deletion strains, locus YKR091W, strain srl3, stronger effect = lower value 1.02 | S. cerevisiae deletion strains, locus YLL001W, strain dnm1, stronger effect = lower value 1.03 | S. cerevisiae deletion strains, locus YLL026W, stronger effect = lower value 1.01 | S. cerevisiae deletion strains, locus YLL041C, strain sdh2, stronger effect = lower value 1.04 | S. cerevisiae deletion strains, locus YLR027C, strain aat2, stronger effect = lower value 1.03 | S. cerevisiae deletion strains, locus YLR039C, strain RIC1, stronger effect = lower value 0.952 | S. cerevisiae deletion strains, locus YLR058C, strain SHM2, stronger effect = lower value 0.991 | S. cerevisiae deletion strains, locus YLR102C, strain apc9, stronger effect = lower value 0.983 | S. cerevisiae deletion strains, locus YLR113W, strain HOG1, stronger effect = lower value 0.957 | S. cerevisiae deletion strains, locus YLR221C, strain rsa3, stronger effect = lower value 1.04 | S. cerevisiae deletion strains, locus YLR258W, strain gsy2, stronger effect = lower value 1.04 | S. cerevisiae deletion strains, locus YLR262C, strain YPT6 (second series), stronger effect = lower value 1.02 | S. cerevisiae deletion strains, locus YLR262C, strain YPT6, stronger effect = lower value 0.939 | S. cerevisiae deletion strains, locus YLR268W, strain sec22, stronger effect = lower value 0.973 | S. cerevisiae deletion strains, locus YLR320W, strain mms22, stronger effect = lower value 1.03 | S. cerevisiae deletion strains, locus YLR330W, strain CHS5, stronger effect = lower value 0.994 | S. cerevisiae deletion strains, locus YLR342W, strain FKS1 (second series), stronger effect = lower value 1.06 | S. cerevisiae deletion strains, locus YLR342W, strain FKS1, stronger effect = lower value 1.02 | S. cerevisiae deletion strains, locus YLR357W, strain rsc2, stronger effect = lower value 1.02 | S. cerevisiae deletion strains, locus YLR370C, strain arc18, stronger effect = lower value 1.03 | S. cerevisiae deletion strains, locus YLR371W, strain rom2, stronger effect = lower value 0.976 | S. cerevisiae deletion strains, locus YLR384C, strain iki3, stronger effect = lower value 1.03 | S. cerevisiae deletion strains, locus YLR418C, strain cdc73, stronger effect = lower value 0.953 | S. cerevisiae deletion strains, locus YML016C, strain PPZ1, stronger effect = lower value 0.995 | S. cerevisiae deletion strains, locus YML032C, strain rad52, stronger effect = lower value 0.983 | S. cerevisiae deletion strains, locus YML120C, strain ndi1, stronger effect = lower value 1.03 | S. cerevisiae deletion strains, locus YML124C, strain tub3, stronger effect = lower value 0.986 | S. cerevisiae deletion strains, locus YMR058W, strain fet3, stronger effect = lower value 1.03 | S. cerevisiae deletion strains, locus YMR078C, strain ctf18, stronger effect = lower value 0.97 | S. cerevisiae deletion strains, locus YMR125W, strain sto1, stronger effect = lower value 1.05 | S. cerevisiae deletion strains, locus YMR129W, stronger effect = lower value 1.03 | S. cerevisiae deletion strains, locus YMR205C, strain PFK2, stronger effect = lower value 0.998 | S. cerevisiae deletion strains, locus YMR223W, strain ubp8, stronger effect = lower value 0.987 | S. cerevisiae deletion strains, locus YMR231W, strain pep5, stronger effect = lower value 1.02 | S. cerevisiae deletion strains, locus YMR307W, strain GAS1, stronger effect = lower value 1.09 | S. cerevisiae deletion strains, locus YNL067W, strain RPL9B, stronger effect = lower value 0.98 | S. cerevisiae deletion strains, locus YNL071W, strain lat1, stronger effect = lower value 1.01 | S. cerevisiae deletion strains, locus YNL128W, strain TEP1, stronger effect = lower value 0.975 and 0.99 | S. cerevisiae deletion strains, locus YNL153C, strain GIM3, stronger effect = lower value 0.995 | S. cerevisiae deletion strains, locus YNL175C, strain NOP13, stronger effect = lower value 0.997 | S. cerevisiae deletion strains, locus YNL183C, strain NPR1, stronger effect = lower value 0.96 | S. cerevisiae deletion strains, locus YNL197C, strain WHI3, stronger effect = lower value 1 | S. cerevisiae deletion strains, locus YNL209W, strain ssb2, stronger effect = lower value 1.03 | S. cerevisiae deletion strains, locus YNL224C, strain SQS1, stronger effect = lower value 0.995 | S. cerevisiae deletion strains, locus YNL233W, strain BNI4, stronger effect = lower value 0.999 | S. cerevisiae deletion strains, locus YNL248C, strain rpa49, stronger effect = lower value 1.01 | S. cerevisiae deletion strains, locus YNL250W, strain rad50, stronger effect = lower value 1 | S. cerevisiae deletion strains, locus YNL271C, strain bni1, stronger effect = lower value 0.973 | S. cerevisiae deletion strains, locus YNL298W, strain CLA4, stronger effect = lower value 0.976 | S. cerevisiae deletion strains, locus YNL307C, strain MCK1, stronger effect = lower value 0.97 | S. cerevisiae deletion strains, locus YNL322C, strain KRE1 (second series), stronger effect = lower value 1.01 | S. cerevisiae deletion strains, locus YNL322C, strain KRE1, stronger effect = lower value 0.992 | S. cerevisiae deletion strains, locus YNR049C, strain mso1, stronger effect = lower value 1.01 | S. cerevisiae deletion strains, locus YNR052C, strain pop2, stronger effect = lower value 0.982 | S. cerevisiae deletion strains, locus YOL006C, strain TOP1, stronger effect = lower value 1.02 | S. cerevisiae deletion strains, locus YOL012C, strain htz1 0.744 | S. cerevisiae deletion strains, locus YOL147C, strain pex11, stronger effect = lower value 0.987 | S. cerevisiae deletion strains, locus YOR001W, strain rrp6, stronger effect = lower value 1.03 | S. cerevisiae deletion strains, locus YOR061W, strain CKA2, stronger effect = lower value 0.99 | S. cerevisiae deletion strains, locus YOR069W, strain VPS5, stronger effect = lower value 0.987 | S. cerevisiae deletion strains, locus YOR070C, strain gyp1, stronger effect = lower value 1.03 | S. cerevisiae deletion strains, locus YOR080W, strain dia2, stronger effect = lower value 1.04 | S. cerevisiae deletion strains, locus YOR083W, strain WHI5 (second series), stronger effect = lower value 0.996 | S. cerevisiae deletion strains, locus YOR083W, strain WHI5, stronger effect = lower value 0.976 | S. cerevisiae deletion strains, locus YOR106W, strain vam3, stronger effect = lower value 1.05 | S. cerevisiae deletion strains, locus YOR136W, strain idh2, stronger effect = lower value 0.968 | S. cerevisiae deletion strains, locus YOR144C, strain elg1, stronger effect = lower value 0.985 | S. cerevisiae deletion strains, locus YOR184W, strain ser1, stronger effect = lower value 0.976 | S. cerevisiae deletion strains, locus YOR231W, strain MKK1, stronger effect = lower value 0.979 | S. cerevisiae deletion strains, locus YOR265W, strain rbl2, stronger effect = lower value 1.02 | S. cerevisiae deletion strains, locus YOR270C, strain vph1, stronger effect = lower value 1.05 | S. cerevisiae deletion strains, locus YOR290C, strain snf2, stronger effect = lower value 1.02 | S. cerevisiae deletion strains, locus YOR316C, strain cot1, stronger effect = lower value 0.977 | S. cerevisiae deletion strains, locus YPL051W, strain arl3, stronger effect = lower value 1.02 | S. cerevisiae deletion strains, locus YPL055C, strain LGE1, stronger effect = lower value 0.998 | S. cerevisiae deletion strains, locus YPL078C, strain atp4, stronger effect = lower value 1.02 | S. cerevisiae deletion strains, locus YPL106C, strain sse1, stronger effect = lower value 1.06 | S. cerevisiae deletion strains, locus YPL240C, strain hsp82, stronger effect = lower value 1.02 | S. cerevisiae deletion strains, locus YPL256C, strain CLN2, stronger effect = lower value 0.976 | S. cerevisiae deletion strains, locus YPR119W, strain clb2, stronger effect = lower value 0.985 | S. cerevisiae deletion strains, locus YPR141C, strain kar3, stronger effect = lower value 0.986 | S. cerevisiae deletion strains, locus YPR163C, strain tif3, stronger effect = lower value 0.979 | S. cerevisiae deletion strains, locus YPR167C, strain met16, stronger effect = lower value 0.98 | S. cerevisiae deletion strains, strain wtn01, stronger effect = lower value 1 | S. cerevisiae strains, strain wild type, stronger effect = lower value 0.994
